We go through 40 compounds from PubChem BioAssay (Tox21).

Structures are written as SMILES. Inconclusive results are not listed. Entries that show only a call come without a potency. A number with no mark means an inactive call. Calls of active or inactive are those of the source. The call rests on the fitted dose curve; in most records, active means well fitted cell-killing curve with a large enough effect in the repeat runs (not every such curve was filed as active); inconclusive means weak or mixed curves, or effect the other way; inactive means no such curve, though single readings can be large or run the other way.
Potency means the concentration at half of the fitted maximal effect.

This test in a line: qHTS assay to identify small molecule antagonists of the estrogen related receptor signaling pathway with the pleiotropic PPARgamma coactivator (PGC) from Tox21 10K library - cell viability counter screen (AID 1224840). Further: nearly all actives have a fitted effect of over 40% in size. As to conditions: PGC/ERR reporter cells viability, CellTiter-Fluor, 17.5 h; series mostly up to 92.4 µM. From the text: National Center for Advancing Translational Sciences [NCATS]
NIH Chemical Genomics Center [NCGC]
U.S. Environmental Protection Agency [EPA]
National Institutes of Environmental Health Sciences [NIEHS]
National Toxicology Program [NTP]
U.S. Food and Drug Administration [FDA]
Estrogen related receptors (ERRs), the first orphan nuclear receptors discovered, play an important role in the control of cellular energy metabolism. ERRs are required for high-energy production in response to the environmental challenges. The pleiotropic PPARgamma coactivator (PGC) is a major partner of ERR and a key regulator in energy homeostasis. Together they have been implicated in the etiology of metabolic disorders such as Type 2 diabetes and metabolic syndrome. ERR-alpha was also identified as an adverse marker for breast cancer progression; ERR-alpha-positive tumors have a poor prognosis. To screen and to identify environmental compounds that perturb the ERR and PGC/ERR signaling pathways could provide valuable information for potential therapeutic or preventive measures in the treatment of metabolic disease. To differentiate true PGC/ERR antagonists or agonist from cytotoxic substances, the assay is multiplexed with cell viability assay.
Tox21 Assay Protocol Summary:
The PGC/ERR cells were dispensed at 2,000 cells/5 ul/well in 1536-well white plates using a Multidrop dispenser. After the assay plates were incubated at a 37 C/5% CO2 incubator for 6 hours, 23 nL of compounds dissolved in DMSO, positive and negative controls or DMSO only was transferred to the assay plate by a pin tool. The plates were incubated at 37 C for 17.5 hours. 1 ul/well of CellTiter-Fluor reagent was added into the assay plates using a Flying Reagent Dispenser. After 30-minute incubation at 37 C/5% CO2, the fluorescence intensity in the plates was measured using a ViewLux plate reader.
A general note: Quantitative high-throughput screening tests each substance at several concentrations.
Regarding `CC(=O)CC(N)=O`, the Potency entry is “inactive”.

As to `Oc1ccc(C2(c3ccc(O)c(C4CCCCC4)c3)CCCCC2)cc1C1CCCCC1`, the Potency was 61.1 µM (active).

`O=C(Nc1ccccc1)c1cc(Cl)ccc1O`: the Potency is 17.2 µM (active). As to `CCCCCCCC/C=C\CCCCCCCC(=O)N(CCO)CCO`, the Potency entry is “inactive”. Same read-out and setting: the entry for `Nc1c(Br)cc([N+](=O)[O-])cc1Br` is “inactive”; for `CC1=CC[C@@H](C(C)(C)O)CC1` it is “inactive”; for `O=C1c2ccccc2C(=O)c2c(Cl)cccc21` it is “inactive”. Take `CCOc1ccc([N+](=O)[O-])cc1`: the Potency result is “inactive”. In the case of `Oc1ccc(Cl)cc1C1CCCC1`, the Potency entry was “inactive”. `Cc1ccc(Cl)c(N)c1Cl`: the Potency result is “inactive”. The same measure, in the same setting: the entry for `CCC(=O)OC/C=C(\C)CCC=C(C)C` is “inactive”. For the compound `CN1CCN(C)CC1`, the Potency entry is “inactive”. For `C1CCSC1`, the Potency entry was “inactive”. In the case of `CC(C)c1ccc2sc3ccccc3c(=O)c2c1`, the Potency entry is “inactive”. Regarding `COc1c(Br)cc(Br)c(C)c1Br`, the Potency result is “inactive”. As to `O=C(N[C@H](CO)[C@H](O)c1ccc([N+](=O)[O-])cc1)C(Cl)Cl`, the Potency result was “inactive”. Still for that read-out and setting: in the case of `c1ccc2cc3c4ccccc4c4ccccc4c3cc2c1` it was “inactive”.

On to `C/C=C/C(=O)C1=C(C)C=CCC1(C)C`, for which the Potency result is “inactive”. With `CN1CC[C@H](c2c(O)cc(O)c3c(=O)cc(-c4ccccc4Cl)oc23)[C@H](O)C1`, the Potency result is “inactive”. Same read-out and setting: in the case of `CCOC=C(C(=O)OCC)C(=O)OCC` it was “inactive”; in that of `ClC(c1ccccc1)(c1ccccc1)c1ccccc1`, “inactive”; in that of `CC(=O)[C@]1(O)Cc2c(O)c3c(c(O)c2[C@@H](O[C@H]2C[C@H](N)[C@H](O)[C@H](C)O2)C1)C(=O)c1ccccc1C3=O`, 11.9 µM (active).

Consider `CCCCCCCCCCCC(=O)Cl`, for which the Potency entry is “inactive”. Still for that read-out and setting: in the case of `CC/C(=C(/c1ccc(O)cc1)c1ccc(OCCN(C)C)cc1)c1ccccc1` it was 32 µM (active).

For the compound `Nc1ccc(Oc2cccc(Oc3ccc(N)cc3)c2)cc1`, the Potency result is “inactive”. As to `CCCCCc1ccc(O)cc1`, the Potency entry is “inactive”. On the same count and under the same terms, in the case of `O=C1CCCCCCCCCCCCCC1` it was “inactive”; in that of `COC(=O)c1ccc([N+](=O)[O-])cc1`, “inactive”; in that of `C=CCc1cc(S(=O)(=O)c2ccc(O)c(CC=C)c2)ccc1O`, “inactive”. On the same count and under the same terms, the entry for `Brc1cc(Br)cc(Br)c1` is “inactive”; for `CN(C/C=C/c1ccccc1)Cc1cccc2ccccc12` it is “inactive”. On the same count and under the same terms, the entry for `CCc1c(C)cc(N)c(CC)c1N` is “inactive”; for `O=S(=O)(c1ccc(OCc2ccccc2)cc1)c1ccccc1O` it is “inactive”; for `O=[N+]([O-])c1ccc(O)c2ncccc12` it is 10.6 µM (active). `O=C(CCN1CCC(c2ccccc2)C1)c1ccc2c(c1)OCCO2` (stereo not given): the Potency result was “inactive”. Take `C=C[Si](C)(C)Cl`: the viability change, negative = cytotoxic was 3.07% [at 8.39 µM]. Regarding `SC1CCCCC1`, the Potency result was “inactive”. In the case of `C=Cc1ccncc1`, the Potency result is “inactive”. With `CCN(CC)c1ccc2c(c1)Oc1cc(N(CC)CC)ccc1C21OC(=O)c2ccccc21`, the Potency was 8.41 µM (active). Consider `[Cl][Dy]([Cl])[Cl]`, for which the Potency result is “inactive”.
